According to the supplement of paper PMC3334620:
Over roughly 33,000 sequences, “E-score (-0.5 to 0.5)” has its median near -0.054; the highest 2% begin near 0.39. This excerpt belongs to a sample that is enriched for the highest values.

These sequences were tested against Ylr278c (UniProt Q05854) (assay: PBM E-score (8-mer binding enrichment) (E-score (-0.5 to 0.5)); higher = stronger / more preferred TF binding). Conditions: protein concentration: 200 nM; construct: GST-DNA-binding domain.
Procedure: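 Universal 'all 10-mer' protein binding microarrays (Agilent AMADID 015681) probed with GST-tagged S. cerevisiae TFs (full-length or DBD) made by in vitro transcription/translation (PURExpress), about 100-200 nM. Bound TF was detected with fluorescent anti-GST. Each ungapped 8-mer (which stands for itself and its reverse complement) is scored by the PBM enrichment score (E-score), a modified Wilcoxon-Mann-Whitney statistic from -0.5 to +0.5, computed with the Universal PBM Analysis Suite. Scale: above 0.35 generally sequence-specific binding.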

UniProt Q05854, sequence (Q05854 whole entry, the tested form may be a part): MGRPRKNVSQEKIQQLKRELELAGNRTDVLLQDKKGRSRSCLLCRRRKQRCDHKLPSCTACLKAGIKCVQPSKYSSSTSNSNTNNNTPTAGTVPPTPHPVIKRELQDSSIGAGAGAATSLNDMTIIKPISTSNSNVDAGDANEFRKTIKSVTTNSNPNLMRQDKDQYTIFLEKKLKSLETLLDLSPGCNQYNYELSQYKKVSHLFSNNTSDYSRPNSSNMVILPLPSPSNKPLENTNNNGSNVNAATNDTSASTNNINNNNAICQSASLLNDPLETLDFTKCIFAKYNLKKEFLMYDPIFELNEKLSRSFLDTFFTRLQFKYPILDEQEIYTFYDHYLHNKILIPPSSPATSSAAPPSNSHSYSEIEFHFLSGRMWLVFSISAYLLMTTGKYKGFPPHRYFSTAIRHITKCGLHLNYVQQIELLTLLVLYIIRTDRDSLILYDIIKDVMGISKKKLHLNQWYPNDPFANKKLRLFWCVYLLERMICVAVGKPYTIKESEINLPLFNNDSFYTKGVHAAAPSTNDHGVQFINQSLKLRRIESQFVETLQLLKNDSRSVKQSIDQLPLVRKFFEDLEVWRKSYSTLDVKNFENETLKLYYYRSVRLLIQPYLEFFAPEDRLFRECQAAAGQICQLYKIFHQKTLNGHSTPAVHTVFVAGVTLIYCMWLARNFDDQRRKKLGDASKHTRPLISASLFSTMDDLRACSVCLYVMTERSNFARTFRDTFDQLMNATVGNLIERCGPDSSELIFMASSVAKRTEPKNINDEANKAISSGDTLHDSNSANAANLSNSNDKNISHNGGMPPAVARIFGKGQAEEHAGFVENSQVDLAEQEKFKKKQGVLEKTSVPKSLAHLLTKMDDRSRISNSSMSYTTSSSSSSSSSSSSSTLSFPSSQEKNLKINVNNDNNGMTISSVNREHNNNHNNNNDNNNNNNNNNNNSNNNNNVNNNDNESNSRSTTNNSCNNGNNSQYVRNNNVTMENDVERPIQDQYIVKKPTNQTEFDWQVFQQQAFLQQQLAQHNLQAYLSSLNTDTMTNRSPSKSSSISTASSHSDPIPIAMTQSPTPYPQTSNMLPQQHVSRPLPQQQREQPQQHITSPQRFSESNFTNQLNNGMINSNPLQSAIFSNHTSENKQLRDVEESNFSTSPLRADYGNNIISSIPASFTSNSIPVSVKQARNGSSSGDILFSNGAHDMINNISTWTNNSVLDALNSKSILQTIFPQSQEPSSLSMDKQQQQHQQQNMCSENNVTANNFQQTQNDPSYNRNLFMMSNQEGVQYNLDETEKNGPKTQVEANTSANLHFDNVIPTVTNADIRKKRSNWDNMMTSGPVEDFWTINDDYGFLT

| Sequence | PBM E-score |
| --- | --- |
| ACGCGAGA | -0.171 |
| ACCGGCGT | 0.3 |
| ACACATCA | 0.0404 |
| AGCCCGGG | 0.328 |
| ATATCTCA | 0.0231 |
| CAACAGAG | -0.0308 |
| TCCGGACA | 0.456 |
| AATCGGAA | 0.416 |
| AACCGGTG | 0.282 |
| CCGGAACG | 0.411 |
| ACCTACAA | -0.178 |
| CCGATTCG | 0.267 |
| CAAAAAGG | -0.203 |
| ACATCGGA | 0.377 |
| AAATGCCC | -0.0631 |
| GGCATCTA | -0.0448 |
| CCGGATCG | 0.396 |
| CCTTTGAC | -0.121 |
| ATCGGACG | 0.357 |
| AATCCCGT | 0.346 |
| AGGACCGA | 0.0864 |
| ATGCTGTA | -0.185 |
| TCGGGTCA | 0.232 |
| TCACCGGA | 0.394 |
| ATCCGGGC | 0.406 |
| ACGGACCG | 0.335 |

| Sequence | PBM E-score |
| --- | --- |
| CAAATCCG | 0.381 |
| ATTCCGTA | 0.33 |
| ACCGCTAG | -0.19 |
| ATCAGGAT | -0.018 |
| AACCGGGG | 0.321 |
| CTGTCTGC | -0.222 |
| CCCACCGG | 0.41 |
| GAGTCGAC | 0.00525 |
| CGTTGGAA | -0.0729 |
| CCGGAGTA | 0.485 |
| AAGACGTA | -0.154 |
| CCCGCCGG | 0.384 |
| TCGGACCA | 0.379 |
| CCGCCCCG | 0.42 |
| TGGACTAA | -0.188 |
| CGATCGGA | 0.44 |
| TTAAAAAA | -0.12 |
| CGGAGTTC | 0.494 |
| AAACCCCG | 0.449 |
| GGTCGGAC | 0.355 |
| AATTTCCG | 0.448 |
| ACCGGGAT | 0.388 |
| CTATAGAC | -0.167 |
| GTGGGTGA | 0.0373 |
| CCGGAGTC | 0.451 |
| ACCCTAAG | -0.173 |

| Sequence | PBM E-score |
| --- | --- |
| CAAGTATC | -0.152 |
| AGGACAAC | -0.163 |
| ATCGGATG | 0.329 |
| GAGCGGAC | 0.321 |
| AGGAGTCA | -0.121 |
| GAACCGGC | 0.283 |
| ATTGGAAC | -0.0837 |
| ATCCGGTA | 0.294 |
| ACACCCCC | -0.133 |
| AAGTAGGA | -0.313 |
| TACCCGAA | 0.0727 |
| CATCGGTC | 0.15 |
| AATTCCGA | 0.48 |
| CTCGTTCC | 0.165 |
| GCGGCGAA | 0.378 |
| CCGTTCCA | 0.0158 |
| CACACCGG | 0.283 |
| CTACGGAG | 0.398 |
| GTCTAAAC | 0.0271 |
| ACGAGTCG | -0.159 |
| TAACTTGA | -0.237 |
| CAACTCCC | 0.154 |
| ATAGATGG | -0.132 |
| ATTCCTGG | -0.0751 |
| GTCTGTTA | -0.13 |
| CTTCATGC | -0.0885 |

| Sequence | PBM E-score |
| --- | --- |
| CCGTTGTC | 0.233 |
| AGTCGGAT | 0.282 |
| CTCTCCCA | -0.148 |
| CATCGGAG | 0.457 |
| TATTCGGA | 0.408 |
| ATCTGTGG | -0.141 |
| CTGTCCGA | 0.335 |
| ACTAGCGA | -0.0813 |
| GCGGAAAA | 0.379 |
| AACGGACA | 0.321 |
| AATCCGGT | 0.442 |
| GAAATGAC | -0.0184 |
| TAGCTTAA | -0.198 |
| CTGCAGCA | -0.151 |
| CTCTCTTA | -0.169 |
| CCTCGGCA | 0.25 |
| ACCCGGCG | 0.258 |
| GGAATTCC | 0.441 |
| GCTCTCCC | -0.0961 |
| CACTACGG | 0.201 |
| AGTGGGAG | -0.221 |
| CCCTAGCG | -0.352 |
| ACATTCCG | 0.332 |
| AAGTCCAT | -0.0494 |
| CTCCCAGC | -0.0468 |
| GCTCAGGA | -0.173 |

| Sequence | PBM E-score |
| --- | --- |
| CCCGGACC | 0.376 |
| CCCTCCGG | 0.388 |
| ATTCGCTC | 0.0759 |
| ATAGTCTA | -0.141 |
| GCGCGGGA | 0.248 |
| AGAGCTGC | -0.0659 |
| GACGGAAA | 0.35 |
| CATCCGCA | 0.191 |
| CAGCCACC | 0.0671 |
| ATCCCCTG | -0.16 |
| ACCCCGGA | 0.445 |
| CTTGGCGA | -0.203 |
| ACTCCGAT | 0.484 |
| GCTAAGAA | -0.0627 |
| AAACCCGG | 0.428 |
| AAGCCCGC | 0.266 |
| AGTGCGTA | -0.0325 |
| ACGAGGAA | -0.0559 |
| CGGCATTA | 0.405 |
| AGCTCACC | -0.00625 |
| AACGGTCT | -0.0855 |
| CATTTCCC | 0.161 |
| GTTCTTCA | -0.192 |
| ACGCCGCT | 0.224 |
| AATTCGGC | 0.157 |
| TAAGGGCA | -0.144 |

| Sequence | PBM E-score |
| --- | --- |
| AGGAGCAG | -0.00465 |
| ATGCCGCG | 0.304 |
| GATCCGGC | 0.407 |
| CCCACGGA | 0.359 |
| ACCGCGGC | 0.305 |
| CTACGGAC | 0.261 |
| AACCTCAT | -0.143 |
| CATCGGCG | 0.304 |
| GACCATGA | 0.0081 |
| CGCGGATC | 0.272 |
| AGCCGGAT | 0.404 |
| ACTGTTGC | 0.0649 |
| CTTCCGCA | 0.198 |
| ACCTCATA | -0.101 |
| GTGGAGAA | -0.0956 |
| TACTGCTA | -0.151 |
| CGCGTTAA | 0.0131 |
| CCACCGGA | 0.455 |
| ACACCGGA | 0.416 |
| ATGCAAGA | -0.214 |
| AAGCCGTG | 0.00789 |
| AAACCCGC | 0.287 |
| AAATGTGA | -0.146 |
| GTAGGGCA | -0.038 |
| TCATTCAA | -0.146 |
| ATGCGGAA | 0.383 |

| Sequence | PBM E-score |
| --- | --- |
| AGGAGGAG | -0.212 |
| CCCGCGGC | 0.336 |
| ACTCGGAG | 0.428 |
| CTGCAACC | -0.27 |
| GTCCGGAC | 0.455 |
| GCCTATAA | -0.116 |
| CAAGGAGA | -0.105 |
| CCGAGGAG | 0.183 |
| GGACTGAC | -0.0427 |
| TACTCATA | -0.285 |
| AAGTGGGG | 0.0493 |
| ACTCCCGG | 0.396 |
| GCGCGGAC | 0.294 |
| ATCGGACA | 0.419 |
| GCTCCAAA | -0.172 |
| CCTAGCTA | -0.246 |
| CCGGCGAA | 0.404 |
| CGGATGTA | 0.307 |
| AAAAGAGA | -0.223 |
| ACTCAACT | 0.0546 |
| GATTTCTA | 0.238 |
| AGGGGTGC | -0.114 |
